Screening results: PubChem BioAssay, National Center for Advancing Translational Sciences (NCATS)
This is a sample that favours compounds with a hit; in the whole collection about 12% have one here.
PLK1 PBD inh: inhibitors of human PLK1 polo-box domain binding. Potency, µM, inactives show max response, negative = inhibition, actives largely listed as inhibitors. hit rate 2.8% among 360,000. P53350. Plk1 PBD binding of FITC phosphopeptide, fluorescence polarization; also: series mostly up to about 57 µM; % is scaled to controls: 0 for no effect and ±100 for the full control effect; nearly all actives have a fitted effect of over 65% in size
Target sequence (P53350 whole entry, looked up, the tested form may be a part): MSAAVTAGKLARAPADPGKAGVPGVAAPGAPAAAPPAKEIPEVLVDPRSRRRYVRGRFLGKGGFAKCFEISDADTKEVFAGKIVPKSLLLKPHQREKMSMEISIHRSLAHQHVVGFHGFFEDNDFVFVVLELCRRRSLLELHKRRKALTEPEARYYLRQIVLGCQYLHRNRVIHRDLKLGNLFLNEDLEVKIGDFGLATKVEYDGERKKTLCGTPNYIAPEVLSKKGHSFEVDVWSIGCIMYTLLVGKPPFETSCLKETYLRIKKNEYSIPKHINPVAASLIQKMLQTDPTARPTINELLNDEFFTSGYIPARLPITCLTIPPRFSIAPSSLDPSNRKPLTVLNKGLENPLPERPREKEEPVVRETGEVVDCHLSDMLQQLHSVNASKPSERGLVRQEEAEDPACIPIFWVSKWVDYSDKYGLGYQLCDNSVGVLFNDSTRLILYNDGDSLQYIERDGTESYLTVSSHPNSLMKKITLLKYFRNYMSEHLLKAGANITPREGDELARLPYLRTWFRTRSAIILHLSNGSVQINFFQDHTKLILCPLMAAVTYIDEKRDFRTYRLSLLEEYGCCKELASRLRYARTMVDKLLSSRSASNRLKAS
HP1b binding inh: HP1-beta chromodomain-methylated histone interaction inhibition; Potency, µM (titrated, usually from 114 µM), inactives show top-dose activity change, negative = inhibition, hits mostly inhibitors; P83916; AlphaScreen HP1-beta / biotin-H3K9me3 peptide binding; hit rate 0.56% among 390,000; also: nearly all actives have a fitted effect of over 70% in size
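HP1-beta protein (50 nM final) preincubated 30 min at room temperature with biotinylated H3(1-18)K9me3 peptide (50 nM) in PBS pH 7.4, 0.01% Tween-20, then compound added for 30 min. AlphaScreen streptavidin donor/nickel chelate acceptor beads (10 ug/mL final), 30 min dark, luminescence read.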
JMJD2A Tudor inh: blocks the human JMJD2A Tudor domain. O75164. AlphaScreen JMJD2A-Tudor / H3K4me3 peptide binding. Potency, µM (series often up to 114 µM), for inactives: top-dose activity change, negative = inhibition, actives largely listed as inhibitors. hit rate 4.4% among 390,000. AID 504339; also: % is scaled to controls: 0 for no effect and ±100 for the full control effect; nearly all actives have a fitted effect of over 50% in size
Sfp PPTase inh: blocks B. subtilis Sfp PPTase activity; AID 1490; Biochemical Sfp PPTase activity, qHTS; Potency, µM, for the others: largest response in the series, negative = inhibition, most hits filed as inhibitors; hit rate 3.5% among 310,000;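 also: the enzyme is Sfp with the accession as filed and its product quenches rhodamine fluorescence; 0% = enzyme reaction without inhibitor and -100% = no enzyme wells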
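After 15 min at room temperature with compound, 15 nM Sfp received 5 uM rhodamine-CoA plus 12.5 uM BHQ-2-ybbR (50 mM Hepes pH 7.6, 10 mM MgCl2). Rate came from the fluorescence difference over 30 min, ex 525/em 598 nm.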
G9a inh: inhibitors of human histone lysine methyltransferase G9a; Q96KQ7; G9a H3K9 monomethylation, AlphaScreen, 2 h; Potency, µM (doses to about 102 µM), without a hit: at the highest dose activity, negative = inhibition, usual class: inhibitors; hit rate 8.8% among 350,000; also: % is scaled to controls: 0 for no effect and ±100 for the full control effect; nearly all actives have a fitted effect of over 75% in size
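Methyltransferase reactions run at room temperature for 2 h (20 nM enzyme, 500 nM biotin-H3K9 peptide, 20 uM SAM) after a 15 min compound preincubation; product detected by AlphaScreen beads and anti-H3K9me1 antibody.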
BAZ2B inh: inhibitors of human BAZ2B bromodomain; Q9UIF8; AlphaScreen BAZ2B-H3K14Ac peptide displacement; Potency, µM (doses to about 114 µM), for the others: at the top dose activity change, negative = inhibition, actives largely listed as inhibitors; hit rate 4.4% among 360,000; AID 504333; also: % is scaled to controls: 0 for no effect and ±100 for the full control effect; nearly all actives have a fitted effect of over 60% in size
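Compounds, titrated to a top concentration of 110 uM, were incubated 30 min at room temperature with preformed BAZ2B/acetyl-K14 H3 peptide complex (50 nM each). Proximity signal was measured by AlphaScreen after 20 min with beads.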
* = called active by the depositor; ! = not confirmed by another sample; [ ] = remark or other dose. Calls follow the shape of the dose curve; as a rule, active = well fitted curve in the direction sought with a large enough effect; inconclusive = small, poorly fitted or top-dose-only effect, or another doubt; inactive = no such curve, though single readings can be large; an effect the other way counts as inactive or inconclusive. Potency is read from the fitted curve at half-maximal effect.

Oc1cccc(Nc2ncnc3sc4c(c23)CCCC4)c1 was read as HP1b binding inh -1%[57 µM], JMJD2A Tudor inh 89µM*, G9a inh -30%[59 µM] and BAZ2B inh -2%.
For Clc1ccc(Cn2ccnc2)cn1 the results were PLK1 PBD inh -23%, HP1b binding inh 13%, JMJD2A Tudor inh -24%, Sfp PPTase inh 7%, G9a inh -25% and BAZ2B inh -7%.
Screening O=c1[nH]c(=S)n(Cc2ccc(F)cc2)c(O)c1C=NCCCn1ccnc1 returned PLK1 PBD inh -10%, HP1b binding inh 14%, JMJD2A Tudor inh -21%, Sfp PPTase inh 13%, G9a inh -29% and BAZ2B inh -26%.
Screening N/C(=N\N=C/c1ccc(-c2ccc(O)c(C(=O)O)c2)o1)N[N+](=O)[O-] returned PLK1 PBD inh 11µM*, HP1b binding inh 16µM*, JMJD2A Tudor inh 11µM*, Sfp PPTase inh 50µM*, G9a inh 25µM* and BAZ2B inh 25µM*.
Screening CCc1ccc2c(CN3CC=C(c4ccccc4)CC3)cc(=O)oc2c1 returned PLK1 PBD inh -13%, HP1b binding inh 19%, JMJD2A Tudor inh -10%, Sfp PPTase inh 0%, G9a inh -12%[59 µM] and BAZ2B inh -9%.
`N#CC1(c2ccccc2)CCN(C2CC(=O)N(c3ccc4c(c3)OCO4)C2=O)CC1` (stereo not given) gave PLK1 PBD inh -9%, HP1b binding inh 30%, JMJD2A Tudor inh -17%, Sfp PPTase inh inconclusive, G9a inh 22µM* and BAZ2B inh -9%.
Screening O=C1Nc2ccccc2/C1=C/c1nc2ccccc2c(=O)n1-c1ccc(O)cc1 returned PLK1 PBD inh -16%, HP1b binding inh -22%, JMJD2A Tudor inh -26%, Sfp PPTase inh inconclusive and BAZ2B inh 40µM*.
Cc1ccc(N2C(=O)CC(=O)NC2=O)cc1Cl was read as PLK1 PBD inh -10%, HP1b binding inh 38%, JMJD2A Tudor inh -7%, Sfp PPTase inh -7% and BAZ2B inh -14%.
`CC1(C)C2C[C@@H](O)[C@]3(C)C(CC[C@@]4(C)[C@H](c5ccoc5)C[C@H]5O[C@]543)[C@@]2(C)[C@@H](O)C[C@H]1O` (stereo not given in full) gave Sfp PPTase inh -24%.
For CCc1n[nH]c(CCN)n1 the results were PLK1 PBD inh -13%, HP1b binding inh 10%, JMJD2A Tudor inh inconclusive, Sfp PPTase inh -16%, G9a inh 56µM* and BAZ2B inh -13%.
`Clc1ccc(Sc2oc(/C=N/n3cnnc3)cc2Br)cc1` gave PLK1 PBD inh -9%, HP1b binding inh 9%, JMJD2A Tudor inh 89µM*, Sfp PPTase inh -3%, G9a inh -2% and BAZ2B inh 10%.
For c1cc(CNCCc2ccc3c(c2)OCO3)ccn1 the results were PLK1 PBD inh -14%, HP1b binding inh inconclusive, JMJD2A Tudor inh 8.9µM*, Sfp PPTase inh -10%, G9a inh 23%[0.501 µM] and BAZ2B inh 56µM*.
`O=C(CSc1nnnn1-c1ccccc1)Nc1ccc(N2CCOCC2)c(Cl)c1` gave PLK1 PBD inh -1%, HP1b binding inh 32%, JMJD2A Tudor inh -23%, Sfp PPTase inh -13%, G9a inh 13µM* and BAZ2B inh 0%.
`CCCOP(=O)(OCCC)C(Nc1ccc(C(C)C)cc1)c1ccc([N+](=O)[O-])cc1` (stereo not given) gave PLK1 PBD inh 2%, HP1b binding inh -23%, JMJD2A Tudor inh inconclusive, Sfp PPTase inh -11%, G9a inh inconclusive and BAZ2B inh 56µM*.
For C=CCn1cc(C=C2C(=O)N(C)C(=O)N(C)C2=O)c2ccccc21 the results were PLK1 PBD inh -6%, HP1b binding inh 43%, JMJD2A Tudor inh -11%, Sfp PPTase inh -5%, G9a inh -3% and BAZ2B inh 5%.
Cn1c(O)c(/C=C/C=Nc2ccccc2)c(=O)n(C)c1=S was read as PLK1 PBD inh 14%, HP1b binding inh 24%, JMJD2A Tudor inh -14%, Sfp PPTase inh -11%, G9a inh 45µM* and BAZ2B inh -1%.
Cc1cccc(C)c1-n1nnnc1C(c1ccccc1OC(F)(F)F)N1CCC(n2c(=O)[nH]c3ccccc32)CC1 (stereo not given) was read as PLK1 PBD inh 7%.
For CCC(=NCCN1CCOCC1)c1c(O)n(-c2ccccc2C)c(=O)[nH]c1=O the results were PLK1 PBD inh -11%, HP1b binding inh 73%, JMJD2A Tudor inh -25%, Sfp PPTase inh -26%, G9a inh 28µM* and BAZ2B inh -37%.
For O=C(/C=C/c1ccccc1)NC(=S)N1C[C@H]2C[C@H](C1)c1cccc(=O)n1C2 the results were PLK1 PBD inh inconclusive, HP1b binding inh 9%, JMJD2A Tudor inh -24%, Sfp PPTase inh -15%, G9a inh 32µM* and BAZ2B inh -2%.
Screening Cc1ccc(N2C(=O)NC(=O)/C(=C/c3cnn(-c4ccc(C)cc4)c3)C2=O)cc1 returned PLK1 PBD inh 1.2µM*, HP1b binding inh 46%, JMJD2A Tudor inh -8%, Sfp PPTase inh -3%, G9a inh 3.5µM* and BAZ2B inh 2%.
Screening COC1CCC(OC2CC(C3(C)CCC4(CC(O)C(C)C(C(C)/C=C(\C)C(=O)C(C)CC(C)C(=O)O)O4)O3)OC3(OC(C4OC(O)(CO)C(C)CC4C)CC3C)C2C)OC1C (stereo not given) returned PLK1 PBD inh -12%, HP1b binding inh 9% and JMJD2A Tudor inh -31%.
C=C1CC[C@H](O)C/C1=C/C=C1\CCC[C@]2(C)[C@@H]([C@H](C)CCCC(C)C)CC[C@@H]12 was read as Sfp PPTase inh 17% and G9a inh 16µM*!.
`N#CN=C1SCCN1Cc1ccc(Cl)nc1` gave Sfp PPTase inh 7%.
Screening NC(=NCCC[C@H](N)C(=O)O)N[N+](=O)[O-] returned Sfp PPTase inh 7% and G9a inh 14%[59 µM].
Cc1cc(SCc2sc(-c3ccc(C(F)(F)F)c(F)c3)nc2C)ccc1OCC(=O)O was read as Sfp PPTase inh -21%.
Screening COc1ccc(CC2(CCc3ccccn3)C(=O)NC(=O)N(c3ccccc3C)C2=O)cc1OC (stereo not given) returned PLK1 PBD inh 0%, HP1b binding inh 25%, JMJD2A Tudor inh -10%, Sfp PPTase inh -2%, G9a inh 4%[12.7 µM] and BAZ2B inh -8%.
For NP(=O)(Oc1ccccc1)c1ccccc1 (stereo not given) the results were PLK1 PBD inh -1%, HP1b binding inh 17% and JMJD2A Tudor inh -20%.
